Bioassay records: PubChem BioAssay, National Center for Advancing Translational Sciences (NCATS)
Compounds with a hit are over-represented: about 19% of the library has one in this group of screens.
DT40 TDP1 no CPT = qHTS for Inhibitors of human tyrosyl-DNA phosphodiesterase 1 (TDP1): qHTS in cells in absence of CPT; Potency, µM (doses to about 46.2 µM), for the others: at the top dose activity change, negative = growth inhibition, hits mostly inhibitors; DT40 Tdp1-/- hTDP1 cells, no CPT, ATP luminescence, 48 h; actives 15% (n = 420,000); note: potency is the fitted concentration of half-maximal effect; nearly all actives have a fitted effect of over 55% in size
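A cellular qHTS used chicken DT40 cells lacking endogenous Tdp1 but carrying stably transfected human TDP1. Compounds were applied without camptothecin, and cell growth kinetics were judged by ATP-dependent luminescence after ≥48 hr.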
HT1080NT lethal = kills 2HG-producing HT-1080-NT fibrosarcoma cells. Potency, µM (top dose mostly 46.1 µM), for the others: at the top dose activity, negative = less viability, actives largely listed as cytotoxic. HT-1080-NT fibrosarcoma viability, CellTiter-Glo ATP luminescence, 48 h. actives 1.6% (n = 360,000). AID 686970;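 note: NT is the 2HG producing partner of a matched IDH1 knockdown line; potency is the fitted concentration of half-maximal effect; 0% = DMSO-treated cells and -100% = media-only wells without cells; nearly all actives have a fitted effect of over 55% in size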
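Read-out is CellTiter-Glo luminescence after 10 minutes at room temperature, following 48 hours' compound treatment of HT-1080-NT cells (750 cells/well, RPMI, 5% FBS, 37 degrees C).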
IL-1B inflam inh = inflammasome signaling inhibition, IL-1 beta readout | THP-1 LPS/ATP IL-1B secretion, AlphaLISA, 16 h; stronger effect = lower value | activity change, % at 57.5 µM | actives 4.7% (n = 360,000); in the data active = activity change below about -50%; inconclusive = mostly about -30% to -49%
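THP-1 cells pretreated 1 hr with compounds (up to 57.5 uM final), then stimulated with LPS (250 ng/mL final) plus ATP (1.25 mM final); secreted IL-1B measured by AlphaLISA after 16 hr, decreased signal indicating inhibition.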
ELG1 DNA repair = inhibitors of ELG1-dependent DNA repair in HEK293T cells; Potency, µM (top dose mostly 46.1 µM), for the others: top-dose activity change, negative = inhibition, most hits filed as inhibitors; actives 2.3% (n = 330,000); HEK293T ELG1-luciferase reporter, luminescence, 16 h; DNA damage induced by 5-fluorouridine; note: potency is the fitted concentration of half-maximal effect; nearly all actives have a fitted effect of over 55% in size
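In this reporter screen, reduction of luminescence relative to DMSO vehicle indicated activity. Compounds and 5-fluorouridine were added together to 2,000 cells per well, incubated for 16 hr at 37 °C, then developed with ONE-Glo.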
HT1080 IDH1KD tx = HT-1080 IDH1 knockdown cell toxicity (counter line). HT-1080 IDH1 knockdown viability, ATP luminescence, 48 h. actives 2% (n = 360,000). Potency, µM (series often up to 46.1 µM), for the others: top-dose activity, negative = toxicity, actives largely listed as cytotoxic. AID 686971;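 note: potency is the fitted concentration of half-maximal effect; 0% = DMSO wells and -100% = cell-free medium wells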
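Assay cells: HT-1080 with IDH1 knockdown, 750 per well, RPMI/5% FBS. Exposure: 48 h at 37 °C following 2 h pre-incubation. Read: CellTiter-Glo luminescence; fitted concentration-response, curve class assigned.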
TDP1 cell CPT = growth inhibition of DT40 Tdp1-/-;hTDP1 cells with camptothecin (screen for TDP1 inhibitors); chicken DT40 Tdp1-/-;hTDP1 cells + 20 nM CPT, ATP luminescence, 48 h; Potency, µM (series often up to 46.2 µM), for inactives: at the top dose activity change, negative = growth inhibition, usual class: inhibitors; actives 12% (n = 420,000); note: potency is the fitted concentration of half-maximal effect; nearly all actives have a fitted effect of over 55% in size
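Chicken DT40 Tdp1-/- cells stably complemented with human TDP1 were seeded at 400 cells/well in medium containing 20 nM camptothecin, exposed to pin-transferred compounds, and grown at 37 °C for at least 48 hr. Viability was read as ATP luminescence.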
An asterisk follows results filed as active; ? = inconclusive; . = no result shown. Unless noted, calls come from the whole dose curve; as a rule, active = well fitted curve in the direction sought with a large enough effect; inconclusive = small, poorly fitted or top-dose-only effect, or another doubt; inactive = no such curve, though single readings can be large; an effect the other way counts as inactive or inconclusive. Unless noted, % is set by controls: 0 for no effect and ±100 for the full control effect.

SMILES	DT40 TDP1 no CPT	HT1080NT lethal	IL-1B inflam inh	ELG1 DNA repair	HT1080 IDH1KD tx	TDP1 cell CPT
O=C(NC[C@@H]1CCCO1)c1cccc2c1C(=O)c1ccc(Cl)cc1S2(=O)=O	-14.5%	-21.1%	-54.1*	?	2.3%	-22.9%
O=C(NC(=S)NNC(=O)c1cc2ccccc2cc1O)c1ccco1	?	-10.1%	55.4	0.9%	?	?
CC(C(=O)c1ccc(-c2ccccc2)cc1)[n+]1ccccc1 (stereo unspecified)	2.06µM*	-10.7%	-13.2	2.7%	?	2.59µM*
O=C1NC(=S)/C(=C\c2ccc(-c3ccccc3Cl)o2)S1	13µM*	?	-3.6	-6.1%	?	23.1µM*
O=C(NCCc1ccccc1)c1cnc2sc(N3CCCCC3)nn2c1=O	20.6µM*	.	.	.	.	8.2µM*
CN(C)CCCNC(=O)c1cc(S(=O)(=O)N2CCOCC2)ccc1F	-4.1%	5.1%	15.8	-0.2%	2.2%	9.2%
O=C(COC(=O)c1ccc(O)cc1)NCCCc1ccccc1	-6.2%	-8.5%	?	5.0%	0.2%	1.0%
C/C(=N\Nc1cccc2cccnc12)c1ccc[nH]1	4.61µM*	0.0%	-0.7	?	-21.2%	2.59µM*
O=C(NCc1ccc(F)cc1)C1CCCN(c2ncnc3onc(-c4ccc(F)cc4)c23)C1 (stereo unspecified)	16.4µM*	.	.	.	.	20.6µM*
O=C(c1cc(-c2ccc(Cl)cc2)n(-c2ccc(Cl)cc2)n1)N1CCOCC1	?	-11.0%	-8.7	?	-9.9%	16.4µM*
O=C(NCc1ccccc1Cl)C(=O)NCC1OCCN1S(=O)(=O)c1ccc(F)cc1 (stereo unspecified)	-29.9%	-2.3%	-7.7	-26.7%	-5.7%	-20.9%
COc1ccc(C(=O)Nc2ccc(C(=O)OCC(=O)c3ccccc3)cc2)cc1	-19.6%	3.7%	6.1	2.8%	-15.4%	-20.0%
N#C/C(=C\c1cc(Cl)ccc1O)C(=O)NC1CCCCC1	?	5.0%	-16.9	?	-13.2%	?
COc1cccc(S(=O)(=O)N(C)C[C@@H]2Oc3cc(C#CCN(C)C)ccc3S(=O)(=O)N([C@H](C)CO)C[C@@H]2C)c1	?	-1.2%	-25.3	.	-6.5%	-18.2%
O=C(Cc1ccc(Br)cc1)Nc1ccc(S(=O)(=O)NCC2CCCO2)cc1 (stereo unspecified)	18.4µM*	-20.0%	-13.6	?	-10.8%	11.6µM*
O=C(NC1CC1)c1cccc2c1C(=O)c1ccc(N3CCC(Cc4ccccc4)CC3)cc1S2(=O)=O	13µM*	0.6%	16.8	?	1.6%	23.1µM*
CN1CCN(CC(O)Cn2c3ccccc3c3ccccc32)CC1 (stereo unspecified)	?	-21.9%	-11.8	-1.3%	4.9%	-22.9%
O=C(NC(=S)NNC(=O)c1ccccc1O)c1cccc([N+](=O)[O-])c1	23.1µM*	-13.0%	6.5	-18.1%	1.4%	23.1µM*
O=C(Nc1cccc(S(=O)(=O)c2cccc(NC(=O)c3ccco3)c2)c1)c1ccco1	13µM*	?	-14.9	23.1µM*	-9.3%	?
COc1cccc(N2CCN(C(=O)c3ccc4c(Cl)c5c(nc4c3)CCCC5)CC2)c1	20.6µM*	.	.	.	.	20.6µM*
OCc1ccc(O)c2ncccc12	5.17µM*	?	80.4	?	?	5.17µM*
CCOC(=O)CNC(=S)N(Cc1ccc(C)cc1)Cc1ccc(C)o1	?	0.3%	-55.2*	-1.1%	-4.5%	?
Cc1ccc(NC(=O)Cn2c(=O)c3ccccc3n3nncc23)cc1	?	.	.	.	.	-8.9%
c1ccc(-c2nc(N3CCCCC3)nc3ccccc23)cc1	10.1%	-8.1%	0.0	15.2%	-12.5%	-22.8%
CC(=O)c1cnc2c(C(=O)O)cnn2c1C	1.0%	0.0%	11.3	-1.9%	0.0%	6.7%
SMILES	DT40 TDP1 no CPT	HT1080NT lethal	IL-1B inflam inh	ELG1 DNA repair	HT1080 IDH1KD tx	TDP1 cell CPT
O=C(NCc1ccccc1C(F)(F)F)C1CCC(=O)N(CCCc2ccccc2)C1 (stereo unspecified)	29.1µM*	-14.5%	5.2	-2.6%	-21.1%	?
O=[N+]([O-])c1ccc(Oc2ccc(OCc3ccccc3)cc2)nc1	-6.8%	1.8%	-80.4*	-23.9%	-12.6%	-1.6%
Cc1ccccc1-n1c(O)c(C=NC2CCS(=O)(=O)C2)c2ccccc2c1=O (stereo unspecified)	?	-4.8%	-1.2	9.0%	-0.2%	-29.4%
Cc1cc(C)c(-c2cc(C(=O)Nc3cc(C)ccc3C)[nH]n2)c(O)c1	?	1.7%	-10.4	1.0%	-7.5%	-14.2%
Cc1csc(SCc2nnc(-c3ccccc3Br)o2)n1	-19.6%	-6.2%	0.0	?	2.4%	-25.8%
COc1ccccc1N1CCN(C(CNC(=O)C(=O)NCc2ccc(F)cc2)c2cccnc2)CC1 (stereo unspecified)	5.8µM*	.	.	.	.	8.2µM*
O=C(c1ccc(COc2ccc(Cl)cc2Cl)o1)N1CCCC1	18.4µM*	-5.8%	-28.2	?	-3.9%	-29.5%
Cc1cccc(C)c1NC(=O)C(CCc1ccccc1)n1c(=O)c(-c2ccccc2)nc2ccccc21 (stereo unspecified)	4.11µM*	?	-4.5	.	?	3.26µM*
O=C(/C=C/c1ccc(OC2CSC2)cc1)c1ccc(Cl)cc1	?	15.2%	-12.9	?	2.9%	?
O=C(NC1C2CCCC1CN(C1CC1)C2)c1ccc(Cl)cc1 (stereo unspecified)	29.1µM*	14.8%	-19.4	-6.7%	10.6%	?
C/C(=N\NC(=O)CCCC(=O)O)c1c(-c2ccccc2)c2cc(Cl)ccc2[nH]c1=O	-10.1%	-21.7%	5.4	18.6%	11.4%	-1.6%
Cc1nn(-c2ccccc2)c(C)c1-c1nnc(-c2c(C)nn(-c3ccccc3)c2C)o1	18.4µM*	-3.1%	3.4	0.0%	0.5%	?
CC(NC(=O)c1ccco1)C(=O)OCC(=O)N1CCCCCC1 (stereo unspecified)	2.2%	1.4%	22.2	11.8%	0.0%	2.9%
O=C(c1cccc(S(=O)(=O)N2CCCC2)c1)N1CCCC(C(F)(F)F)C1 (stereo unspecified)	-17.1%	14.3%	2.7	-1.2%	7.7%	-20.7%
COc1ccccc1N1CCN(C(=O)c2ccc(Cl)c(S(=O)(=O)N3CCOCC3)c2)CC1	?	-0.3%	-2.4	-4.7%	-2.0%	25.9µM*
O=c1cc(-c2ccc(F)cc2)nc(SCc2nc(-c3ccccc3Cl)no2)[nH]1	-24.3%	.	.	.	.	-29.6%
CC(C)Oc1ccc(CNC(=O)c2sc3ncccc3c2-n2cccc2)cc1	18.4µM*	.	.	.	.	20.6µM*
